PubChem BioAssay (EPA / NIEHS)
Records with an inconclusive call do not appear. Calls of active or inactive are those of the source. The calls were made as follows: active = hit-call score of the fitted dose curve at least 0.9, where 1 is the maximum; inconclusive = response in the unintended direction; inactive = score below 0.9.

target: human Esterase Plasma (ES), BCHE (gene 590) (UniProt P06276); test: NVS_ENZ_hES: NovaScreen (NVS) Enzymatic Assay for human Esterase Plasma (ES) (AID 2283157)
Method in brief: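 Chemicals were added to plasma-extracted human enzyme in a cell-free format, and activity was read colorimetrically after 0.25 hour. Activity loss was referenced to DMSO; concentration-response top dose was 50 uM.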

Sequence of human Esterase Plasma (ES), BCHE (gene 590) (P06276 whole entry, looked up): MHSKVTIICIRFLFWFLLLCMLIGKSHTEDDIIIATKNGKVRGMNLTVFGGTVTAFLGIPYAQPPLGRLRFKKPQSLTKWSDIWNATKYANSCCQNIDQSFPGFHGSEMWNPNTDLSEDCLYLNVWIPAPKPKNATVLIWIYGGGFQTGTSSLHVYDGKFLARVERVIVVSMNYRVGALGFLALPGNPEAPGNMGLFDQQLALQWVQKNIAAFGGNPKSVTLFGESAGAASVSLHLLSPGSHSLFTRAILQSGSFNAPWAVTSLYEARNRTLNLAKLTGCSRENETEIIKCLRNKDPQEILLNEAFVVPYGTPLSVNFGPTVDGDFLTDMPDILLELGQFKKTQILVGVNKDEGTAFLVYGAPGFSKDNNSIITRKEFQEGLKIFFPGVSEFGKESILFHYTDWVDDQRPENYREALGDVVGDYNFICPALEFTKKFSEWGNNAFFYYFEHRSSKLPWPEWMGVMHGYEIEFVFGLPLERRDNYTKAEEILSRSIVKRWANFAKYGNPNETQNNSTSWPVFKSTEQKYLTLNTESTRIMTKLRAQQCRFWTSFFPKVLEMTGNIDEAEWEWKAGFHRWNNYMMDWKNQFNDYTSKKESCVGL

Structure (SMILES)	outcome	AC50
COC(=O)c1c(Cl)c(Cl)c(C(=O)OC)c(Cl)c1Cl	inactive	–
COc1cccc(-c2ccc(/C=C\CN3CCCCCC3)cc2Cl)c1	–	1.78 µM (active)
CC[C@H]1CC[C@H](NCc2cc3c(cc2OC)[C@H]2C[C@H]2C(=O)N3C)[C@H](c2ccccc2)N1	–	17.3 µM (active)
CCCN(C1CCN(C(=O)C2CCNCC2)CC1)[C@@H]1CCc2ccc(OC)cc2C1	inactive	–
O=C(O)CC(O)C(=O)O (centres undefined)	inactive	–
CCn1nc(Cc2ccccc2)cc1C1CCN(C[C@H]2C[C@H](N(C)[C@@H](C(=O)O)C(C)C)C[C@@H]2c2cccc(F)c2)CC1	–	13 µM (active)

target: Glycogen synthase kinase-3 beta (Homo sapiens) (UniProt P49841); test: NVS_ENZ_hGSK3b: NovaScreen (NVS) Enzymatic Assay for human Glycogen Synthase Kinase-3 beta (GSK3b) (AID 2283165)
Method in brief: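 Recombinant enzyme with specific fluorescent substrate, 1 h, product separated by electrophoretic mobility shift. Primary duplicate screen at 25 uM; actives (e.g. 30% inhibition) followed in singleton concentration-response to 50 uM. Signal loss fitted versus DMSO.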

Sequence of Glycogen synthase kinase-3 beta (Homo sapiens) (P49841 whole entry, looked up): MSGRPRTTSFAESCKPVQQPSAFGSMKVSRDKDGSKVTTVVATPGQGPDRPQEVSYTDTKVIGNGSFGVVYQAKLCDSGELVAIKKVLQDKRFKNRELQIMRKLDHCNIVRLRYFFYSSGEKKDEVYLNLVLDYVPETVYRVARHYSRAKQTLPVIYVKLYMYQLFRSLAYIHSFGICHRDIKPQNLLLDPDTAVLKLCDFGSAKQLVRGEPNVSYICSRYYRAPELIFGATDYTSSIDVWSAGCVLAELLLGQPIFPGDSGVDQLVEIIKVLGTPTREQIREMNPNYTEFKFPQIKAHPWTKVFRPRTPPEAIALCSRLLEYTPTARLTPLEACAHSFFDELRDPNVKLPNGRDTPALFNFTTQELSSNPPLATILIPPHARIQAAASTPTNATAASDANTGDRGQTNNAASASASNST

Structure (SMILES)	outcome
CC(C)=CCCC(C)CCO (centres undefined)	inactive
COc1cccc(-c2ccc(/C=C\CN3CCCCCC3)cc2Cl)c1	inactive
CC1(C)C(=O)N(Br)C(=O)N1Br	inactive
CN(C)c1ccc(Cc2ccc(N(C)C)cc2)cc1	inactive
Clc1nc(Cl)c(Cl)c(Cl)c1Cl	inactive
CC(C)=CCCC(C)=CC=O	inactive
CC1=CC(=O)CC(C)(C)C1	inactive
O=C1OC(=O)C2C3C=CC(C3)C12 (centres undefined)	inactive
CCCCCCCCO	inactive
CC(C)=CCC/C(C)=C/CO	inactive
CCCC(=O)OCC	inactive
Cc1ccc(S(=O)(=O)O)cc1C	inactive
O=P(OC(CCl)CCl)(OC(CCl)CCl)OC(CCl)CCl	inactive
